Data: PubChem BioAssay AID1159580 (chemical genetic matrix, 2015)
“And” between values parts separate entries of the source, which are not always exact repeats. Identical values can stand only once. Out of some 5,500 compounds screened, about 2,000 (36%) were called active. Roughly 18% stayed inconclusive and do not appear here. Rule as the data show it: active = normalized growth mostly below about 0.91 (no sharp cut-off); inconclusive = no clear call, values can overlap the other calls; inactive = mostly above about 0.92. This is one part of the list.

Test: chemical genetic growth profiling, strain panel (AID 1159580);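 also: tested at 20 µM; growth read once vehicle control cultures reached saturation at 30 °C; 1 = growth at the plate median or of vehicle wells; lower values mean less growth of the strain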
Settings: S. cerevisiae deletion strains, growth OD

Measured: normalized growth

O=c1c(O)c(-c2ccc(O)cc2O)oc2cc(O)cc(O)c12
active: locus YDR069C, strain doa4, active compounds read low 0.857
inactive: locus YAL013W, strain DEP1, active compounds read low 1 | locus YAL021C, strain ccr4, active compounds read low 0.949 | locus YAL026C, strain drs2, active compounds read low 0.973 | locus YAL030W, strain snc1, active compounds read low 0.99 | locus YAL040C, strain CLN3, active compounds read low 1.01 | locus YBL061C, strain skt5, active compounds read low 0.963 | locus YBR009C, strain hhf1, active compounds read low 1 | locus YBR021W, strain FUR4, active compounds read low 1.01 | locus YBR023C, strain chs3, active compounds read low 1.01 | locus YBR171W, strain sec66, active compounds read low 0.983 | locus YBR229C, strain ROT2, active compounds read low 0.988 | locus YBR231C, strain swc5, active compounds read low 0.965 | locus YBR279W, strain paf1, active compounds read low 0.995 | locus YCL011C, strain gbp2, active compounds read low 1 | locus YCL016C, strain dcc1, active compounds read low 0.988 | locus YCL029C, strain bik1, active compounds read low 1.01 | locus YCL061C, strain MRC1 (second series), active compounds read low 0.986 | locus YCL061C, strain MRC1, active compounds read low 0.976 | locus YCL069W, strain vba3, active compounds read low 0.997 | locus YCR088W, strain abp1, active compounds read low 0.991 | locus YDL005C, strain med2, active compounds read low 1.01 | locus YDL035C, strain GPR1, active compounds read low 0.973 | locus YDL040C, strain nat1, active compounds read low 1 | locus YDL074C, strain BRE1, active compounds read low 1 | locus YDL101C, strain DUN1, active compounds read low 1 | locus YDL185W, strain tfp1, active compounds read low 0.976 | locus YDL192W, strain arf1, active compounds read low 0.974 | locus YDR001C, strain nth1, active compounds read low 0.999 | locus YDR101C, strain arx1, active compounds read low 1 | locus YDR137W, strain rgp1, active compounds read low 1 | locus YDR150W, strain NUM1, active compounds read low 0.986 | locus YDR159W, strain sac3, active compounds read low 0.985 | locus YDR162C, strain NBP2, active compounds read low 0.971 | locus YDR195W, strain ref2 0.964 | locus YDR297W, strain sur2, active compounds read low 0.978 | locus YDR318W, strain mcm21, active compounds read low 1.01 | locus YDR334W, strain swr1, active compounds read low 0.956 | locus YDR335W, strain msn5, active compounds read low 0.98 | locus YDR363W, strain ESC2, active compounds read low 0.995 | locus YDR388W, active compounds read low 0.991 | locus YDR392W, strain spt3, active compounds read low 0.99 | locus YDR502C, strain sam2, active compounds read low 1.02 | locus YEL003W, strain gim4, active compounds read low 0.976 | locus YEL037C, strain rad23, active compounds read low 0.989 | locus YEL061C, strain CIN8 (second series), active compounds read low 0.992 | locus YEL061C, strain CIN8, active compounds read low 0.995 | locus YER002W, strain NOP16, active compounds read low 1.03 | locus YER015W, strain faa2, active compounds read low 0.984 | locus YER016W, strain bim1, active compounds read low 1 | locus YER110C, active compounds read low 1.02 | locus YER111C, strain swi4, active compounds read low 0.954 | locus YER155C, strain BEM2 (second series), active compounds read low 0.977 | locus YER155C, strain BEM2, active compounds read low 1.01 | locus YER167W, strain BCK2, active compounds read low 0.996 | locus YFR010W, strain ubp6, active compounds read low 0.916 | locus YGL078C, strain dbp3, active compounds read low 1.01 | locus YGL086W, strain mad1, active compounds read low 1.06 | locus YGL167C, strain pmr1, active compounds read low 0.98 | locus YGL173C, strain kem1, active compounds read low 0.947 | locus YGL227W, strain vid30, active compounds read low 1.01 | locus YGL240W, strain doc1, active compounds read low 1 | locus YGL248W, strain PDE1, active compounds read low 0.966 | locus YGL253W, strain hxk2, active compounds read low 0.994 | locus YGR078C, strain PAC10, active compounds read low 0.97 and 1.01 | locus YGR135W, strain pre9, active compounds read low 0.991 | locus YHR013C, strain ard1, active compounds read low 0.962 | locus YHR027C, strain rpn1, active compounds read low 0.973 | locus YHR030C, strain SLT2, active compounds read low 0.993 and 0.957 | locus YHR079C, strain IRE1 (second series), active compounds read low 1.02 | locus YHR079C, strain IRE1, active compounds read low 0.968 | locus YHR094C, strain hxt1, active compounds read low 1.02 | locus YHR129C, strain ARP1, active compounds read low 0.973 | locus YHR142W, strain chs7, active compounds read low 0.945 | locus YHR200W, strain rpn10, active compounds read low 0.994 | locus YIL066C, strain RNR3, active compounds read low 0.943 | locus YIL073C, strain SPO22, active compounds read low 1.08 | locus YIL125W, strain kgd1, active compounds read low 0.999 | locus YIR030C, strain dcg1, active compounds read low 1.02 | locus YJL092W, strain hpr5, active compounds read low 0.996 | locus YJL095W, strain BCK1 (second series), active compounds read low 0.964 | locus YJL095W, strain BCK1, active compounds read low 0.986 and 0.988 | locus YJL115W, strain asf1, active compounds read low 0.994 | locus YJL129C, strain trk1, active compounds read low 1.02 | locus YJL134W, strain LCB3, active compounds read low 1.02 | locus YJL154C, strain vps35, active compounds read low 1.02 | locus YJL164C, strain tpk1, active compounds read low 0.975 | locus YJL166W, strain qcr8, active compounds read low 0.984 | locus YJL168C, strain set2, active compounds read low 1 | locus YJL187C, strain SWE1 (second series), active compounds read low 0.966 | locus YJR043C, strain POL32, active compounds read low 0.956 | locus YJR066W, strain TOR1, active compounds read low 0.935 | locus YJR075W, strain HOC1, active compounds read low 1.01 | locus YKL009W, strain mrt4, active compounds read low 1.01 | locus YKL068W, active compounds read low 1.01 | locus YKL085W, strain MDH1 (second series), active compounds read low 0.999 | locus YKL085W, strain MDH1, active compounds read low 0.999 | locus YKL160W, strain elf1, active compounds read low 0.989 | locus YKL190W, strain CNB1, active compounds read low 1 | locus YKR001C, strain vps1, active compounds read low 1.01 | locus YKR026C, strain gcn3, active compounds read low 0.975 | locus YKR091W, strain srl3, active compounds read low 0.996 | locus YLL001W, strain dnm1, active compounds read low 0.983 | locus YLL026W, active compounds read low 1 | locus YLL041C, strain sdh2, active compounds read low 0.999 | locus YLR027C, strain aat2, active compounds read low 1.01 | locus YLR039C, strain RIC1, active compounds read low 1.04 | locus YLR058C, strain SHM2, active compounds read low 0.984 | locus YLR102C, strain apc9, active compounds read low 1.01 | locus YLR113W, strain HOG1, active compounds read low 1 | locus YLR221C, strain rsa3, active compounds read low 0.963 | locus YLR258W, strain gsy2, active compounds read low 0.985 | locus YLR262C, strain YPT6 (second series), active compounds read low 0.966 | locus YLR262C, strain YPT6, active compounds read low 1.06 | locus YLR268W, strain sec22, active compounds read low 1.03 | locus YLR320W, strain mms22, active compounds read low 0.959 | locus YLR330W, strain CHS5, active compounds read low 1.01 | locus YLR342W, strain FKS1 (second series), active compounds read low 0.965 | locus YLR342W, strain FKS1, active compounds read low 0.974 | locus YLR357W, strain rsc2, active compounds read low 0.924 | locus YLR370C, strain arc18, active compounds read low 0.988 | locus YLR371W, strain rom2, active compounds read low 0.995 | locus YLR384C, strain iki3, active compounds read low 1 | locus YLR418C, strain cdc73, active compounds read low 1.05 | locus YML016C, strain PPZ1, active compounds read low 0.972 | locus YML032C, strain rad52, active compounds read low 1 | locus YML120C, strain ndi1, active compounds read low 0.994 | locus YML124C, strain tub3, active compounds read low 1.02 | locus YMR058W, strain fet3, active compounds read low 0.932 | locus YMR078C, strain ctf18, active compounds read low 1.03 | locus YMR125W, strain sto1, active compounds read low 1 | locus YMR129W, active compounds read low 1.01 | locus YMR205C, strain PFK2, active compounds read low 0.98 | locus YMR223W, strain ubp8, active compounds read low 0.986 | locus YMR231W, strain pep5, active compounds read low 0.991 | locus YMR263W, strain SAP30, active compounds read low 0.996 and 1.01 | locus YMR307W, strain GAS1, active compounds read low 0.942 | locus YNL067W, strain RPL9B, active compounds read low 1 | locus YNL071W, strain lat1, active compounds read low 1 | locus YNL128W, strain TEP1, active compounds read low 1 | locus YNL175C, strain NOP13, active compounds read low 1.01 | locus YNL183C, strain NPR1, active compounds read low 0.961 | locus YNL197C, strain WHI3, active compounds read low 1.01 | locus YNL209W, strain ssb2, active compounds read low 0.991 | locus YNL224C, strain SQS1, active compounds read low 1.03 | locus YNL233W, strain BNI4, active compounds read low 0.988 | locus YNL248C, strain rpa49, active compounds read low 0.976 | locus YNL250W, strain rad50, active compounds read low 1.01 | locus YNL271C, strain bni1, active compounds read low 0.993 | locus YNL298W, strain CLA4, active compounds read low 1 | locus YNL307C, strain MCK1, active compounds read low 1.02 | locus YNL322C, strain KRE1 (second series), active compounds read low 0.987 | locus YNL322C, strain KRE1, active compounds read low 1 | locus YNR049C, strain mso1, active compounds read low 1 | locus YNR052C, strain pop2, active compounds read low 0.992 | locus YOL006C, strain TOP1, active compounds read low 1.01 | locus YOL012C, strain htz1 0.825 | locus YOL147C, strain pex11, active compounds read low 1.02 | locus YOR001W, strain rrp6, active compounds read low 0.996 | locus YOR061W, strain CKA2, active compounds read low 0.97 | locus YOR069W, strain VPS5, active compounds read low 0.992 | locus YOR070C, strain gyp1, active compounds read low 0.989 | locus YOR080W, strain dia2, active compounds read low 0.994 | locus YOR083W, strain WHI5 (second series), active compounds read low 1.01 | locus YOR083W, strain WHI5, active compounds read low 0.974 | locus YOR106W, strain vam3, active compounds read low 0.931 | locus YOR136W, strain idh2, active compounds read low 1.02 | locus YOR144C, strain elg1, active compounds read low 1.02 | locus YOR184W, strain ser1, active compounds read low 1.01 | locus YOR231W, strain MKK1, active compounds read low 0.988 | locus YOR265W, strain rbl2, active compounds read low 0.991 | locus YOR270C, strain vph1, active compounds read low 0.872 | locus YOR290C, strain snf2, active compounds read low 0.976 | locus YOR316C, strain cot1, active compounds read low 1.01 | locus YPL051W, strain arl3, active compounds read low 0.952 | locus YPL055C, strain LGE1, active compounds read low 1 | locus YPL078C, strain atp4, active compounds read low 0.994 | locus YPL106C, strain sse1, active compounds read low 0.916 | locus YPL240C, strain hsp82, active compounds read low 0.997 | locus YPL241C, strain CIN2, active compounds read low 1 | locus YPL256C, strain CLN2, active compounds read low 0.974 | locus YPR119W, strain clb2, active compounds read low 1.02 | locus YPR141C, strain kar3, active compounds read low 1.01 | locus YPR163C, strain tif3, active compounds read low 1.02 | locus YPR167C, strain met16, active compounds read low 0.995 | strain wtn01, active compounds read low 1.02
